Molecules are shown by their SMILES. Records with an inconclusive call do not appear. Calls of active or inactive are those of the source. Unless noted, the call rests on the fitted dose curve; in most records, active means well fitted curve in the direction sought with a large enough effect in the repeat runs; inconclusive means weak or mixed curves; inactive means no such curve, though single readings can be large; an effect the other way counts as inactive or inconclusive. Non-standard residues stand in square brackets, D forms with d. Residues, ends and D or L forms follow the SMILES beside them. pGlu = O=C1CC[C@@H](C(=O)O)N1; Thz = O=C(O)[C@@H]1CSCN1

This passage reports Potency results from PubChem BioAssay (Tox21).

Experiment [1] in a line: qHTS assay to identify small molecule antagonists of the glucocorticoid receptor (GR) signaling pathway - cell viability counter screen (AID 720693). Further: nearly all actives have a fitted effect of over 55% in size. Further: potency means the concentration at half of the fitted maximal effect. On the technique in general: In qHTS, concentration-response curves come from the screen itself.
Experiment [2] in a line: qHTS assay for identifying genotoxic compounds that show differential cytotoxicity against isogenic chicken DT40 cell lines with known DNA damage response pathways - wild type cell line (AID 743012). Further: nearly all actives have a fitted effect of over 60% in size. Further: potency means the concentration at half of the fitted maximal effect. In short, it runs like this: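 First, wild type DT40 cells were plated at 300 per well and equilibrated about 0.5 h at 37 C/5% CO2. Next, compounds in DMSO were added and exposure lasted 40 h. Finally, CellTiter-Glo was added for 30 min at room temperature and luminescence recorded.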

The nature of experiment [3]: qHTS assay for identifying genotoxic compounds that show differential cytotoxicity against isogenic chicken DT40 cell lines with known DNA damage response pathways - Rev3 mutant cell line (AID 743014). Further: nearly all actives have a fitted effect of over 55% in size. Further: potency means the concentration at half of the fitted maximal effect.
Experiment [4] in a line: qHTS assay for identifying genotoxic compounds that show differential cytotoxicity against isogenic chicken DT40 cell lines with known DNA damage response pathways - Rad54/Ku70 mutant cell line (AID 743015). Further: nearly all actives have a fitted effect of over 60% in size. Further: potency means the concentration at half of the fitted maximal effect.
Experiment [5] in a line: qHTS assay to identify small molecule antagonists of the androgen receptor (AR) signaling pathway - cell viability counter screen (AID 743033; further: nearly all actives have a fitted effect of over 45% in size).
Experiment [6] has as its target Androgen receptor (Homo sapiens) (UniProt P10275). Put plainly: qHTS assay to identify small molecule agonists of the androgen receptor (AR) signaling pathway using the MDA cell line (AID 743040; further: nearly all actives have a fitted effect of over 20% in size; further: potency means the concentration at half of the fitted maximal effect). In short, it runs like this: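 MDA-kb2 breast carcinoma cells stably carrying an MMTV-driven luciferase reporter (AR- and GR-responsive) were seeded and held 5 h at 37C, 0% CO2, then exposed to compounds in DMSO for 16 h. Luminescence was read 30 min after ONE-Glo addition.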

Experiment [7] is described as follows: qHTS assay to identify small molecule antagonists of the androgen receptor (AR) signaling pathway using the MDA cell line - cell viability counter screen (AID 743041; further: nearly all actives have a fitted effect of over 45% in size; further: potency means the concentration at half of the fitted maximal effect). In short, it runs like this:
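MDA-kb2 AR-luc human breast carcinoma cells (MMTV-luciferase, AR/GR responsive) were treated with compounds plus R1881 agonist for 16 h at 37 °C. Viability was read as CellTiter-Fluor fluorescence in the same wells as the reporter assay.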

In experiment [8] the target is Androgen receptor (Homo sapiens) (UniProt P10275). Put plainly: qHTS assay to identify small molecule agonists of the androgen receptor (AR) signaling pathway (AID 743036; active means well fitted activation curve with a large enough effect in the signal ratio in the repeat runs, with a control signal flat, not every such curve was filed as active; the % refers to the signal ratio). In short, it runs like this: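 Screening used 2,000 AR-bla HEK293 cells per well, treated 16 h at 37C with test compounds in DMSO alongside positive and DMSO-only controls; beta-lactamase activity was then read by LiveBLAzer B/G FRET fluorescence after 2 h at room temperature.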
Sequence of Androgen receptor (Homo sapiens) (P10275 whole entry, looked up): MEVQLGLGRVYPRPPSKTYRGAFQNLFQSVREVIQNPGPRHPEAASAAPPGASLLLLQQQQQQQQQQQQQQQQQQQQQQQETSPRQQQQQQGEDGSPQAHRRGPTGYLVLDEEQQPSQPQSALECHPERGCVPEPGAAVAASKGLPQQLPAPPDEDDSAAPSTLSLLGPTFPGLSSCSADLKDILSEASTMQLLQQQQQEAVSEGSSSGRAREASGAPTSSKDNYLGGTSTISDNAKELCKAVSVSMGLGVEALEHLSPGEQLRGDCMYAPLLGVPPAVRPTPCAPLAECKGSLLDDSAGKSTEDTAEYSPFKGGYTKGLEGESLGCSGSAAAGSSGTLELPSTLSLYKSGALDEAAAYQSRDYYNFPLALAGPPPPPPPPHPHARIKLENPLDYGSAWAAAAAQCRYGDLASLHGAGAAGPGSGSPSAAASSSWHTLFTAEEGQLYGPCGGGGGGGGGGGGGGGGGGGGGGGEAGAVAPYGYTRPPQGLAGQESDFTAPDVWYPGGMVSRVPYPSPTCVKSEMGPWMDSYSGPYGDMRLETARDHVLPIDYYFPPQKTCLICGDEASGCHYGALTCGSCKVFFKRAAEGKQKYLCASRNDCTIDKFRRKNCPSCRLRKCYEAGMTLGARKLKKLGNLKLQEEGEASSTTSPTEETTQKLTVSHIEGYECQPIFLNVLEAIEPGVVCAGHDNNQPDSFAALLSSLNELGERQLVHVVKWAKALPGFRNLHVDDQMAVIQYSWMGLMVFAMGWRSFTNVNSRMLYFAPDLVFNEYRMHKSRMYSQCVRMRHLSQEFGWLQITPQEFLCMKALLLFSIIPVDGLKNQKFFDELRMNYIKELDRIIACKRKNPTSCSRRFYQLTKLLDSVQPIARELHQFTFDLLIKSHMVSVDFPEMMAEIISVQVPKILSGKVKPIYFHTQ

Experiment [9] shares this target. Put plainly: qHTS assay to identify small molecule antagonists of the androgen receptor (AR) signaling pathway using the MDA cell line (AID 743042; further: nearly all actives have a fitted effect of over 55% in size; further: potency means the concentration at half of the fitted maximal effect). In short, it runs like this: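 MDA-kb2 cells (human breast carcinoma, stably carrying an MMTV-luciferase reporter responsive to AR and GR) were plated at 3,000 cells/well and preincubated 5 hr at 37C, then given compound plus R1881 agonist for 16 h. ONE-Glo luminescence was read.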

For experiment [10] the target is unchanged. Put plainly: qHTS assay to identify small molecule antagonists of the androgen receptor (AR) signaling pathway (AID 743035; active means well fitted inhibition curve with a large enough effect in the signal ratio in the repeat runs, not every such curve was filed as active; the % refers to the signal ratio; further: potency means the concentration at half of the fitted maximal effect). In short, it runs like this:
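Beta-lactamase FRET read (2 h RT incubation with LiveBLAzer B/G) following 16 h of compound plus R1881 treatment of AR-UAS-bla HEK293 cells, which had been pre-incubated 4 h at 37C.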

For `COc1cc(Br)c(C[N+]2(CCOCCC3CCC4CC3C4(C)C)CCOCC2)cc1OC` (configuration not stated), the Potency entry in experiment [1], in [5], in experiment [6] and in experiment [7] was “inactive” each time. The Potency in [2] was 1.5 µM (active); in experiment [3], 2.66 µM (active); in [4], 2.66 µM (active).

`C=C1CC[C@H](O)CC1=C/C=C1\CCC[C@]2(C)[C@@H]([C@H](C)CCCC(C)(C)O)CC[C@@H]12`: the Potency was 10.7 µM (active) in experiment [1]; 5.96 µM (active) in [2]; 6.68 µM (active) in experiment [3]; 5.96 µM (active) in experiment [4]; 26.6 µM (active) in [9]. In addition, the Potency entry in experiment [5], in [8], in experiment [6] and in experiment [7] was “inactive” in each case.

In the case of `CC(=O)[C@@]1(O)CC[C@H]2[C@@H]3C=C(Cl)C4=CC(=O)CC[C@]4(C)[C@H]3CC[C@@]21C`, the Potency entry in [1], in experiment [5], in experiment [7] and in experiment [9] was “inactive” each time. Further, the Potency in experiment [2] is 11.9 µM (active); in [3], 23.7 µM (active); in [4] it was 23.7 µM (active); in experiment [10], 0.674 µM (active); in experiment [6], 0.596 µM (active).

With `CC#CCC(C)[C@H](O)/C=C/[C@@H]1[C@H]2c3cccc(CCCC(=O)O)c3O[C@H]2C[C@H]1O` (some centres not stated), the Potency result in experiment [1], in experiment [2], in experiment [3], in experiment [4], in experiment [5] and in experiment [6] was “inactive” each time. The Potency result in experiment [7] and in [9] was “inactive” in each case.

`CC(=O)Nc1ccc(OC(=O)c2ccccc2O)cc1`: the Potency result in [1], in experiment [2], in experiment [3], in [4], in experiment [5] and in experiment [10] was “inactive” each time. Besides, the Potency result in experiment [6], in experiment [7] and in [9] was “inactive” throughout.

For the molecule `O=C(O)c1nc(=O)[nH]c(=O)[nH]1`, the Potency result in experiment [1], in experiment [2], in experiment [3], in experiment [4], in [5] and in experiment [10] was “inactive” throughout. Also, the Potency result in experiment [8], in [6], in [7] and in experiment [9] was “inactive” in each case.

As for `O=C1CC[C@@H](C(=O)N2CSC[C@H]2C(=O)O)N1` ([pGlu]-[Thz]-OH), the Potency entry in [1], in [2], in experiment [3], in experiment [4], in [5] and in experiment [10] was “inactive” throughout. In addition, the Potency entry in [8], in experiment [7] and in experiment [9] was “inactive” throughout.

For the molecule `CCOC(=O)COc1ccc2c(C)c(CCN(CC)CC)c(=O)oc2c1`, the Potency entry in [1], in [2], in experiment [3], in experiment [4], in [5] and in experiment [10] was “inactive” each time. Moreover, the Potency result in experiment [8], in experiment [6], in experiment [7] and in experiment [9] was “inactive” each time.

With `C[N@+]12CCCC[C@@H]1CCC(=C(c1cccs1)c1cccs1)C2`, the Potency entry in experiment [1], in [5] and in [10] was “inactive” throughout. For the same molecule, the Potency was 5.96 µM (active) in experiment [2]; 10.6 µM (active) in experiment [3]; 8.41 µM (active) in experiment [4]; 26.6 µM (active) in [7]; 18.8 µM (active) in experiment [9].

As for `CO[C@@H]1[C@@H](O[C@@H]2O[C@H](C)[C@@H](O[C@H]3C[C@@](C)(O)[C@@H](OC(=O)CC(C)C)[C@H](C)O3)[C@H](N(C)C)[C@H]2O)[C@@H](CC=O)C[C@@H](C)C(=O)/C=C/C2OC2C[C@@H](C)OC(=O)C[C@H]1OC(C)=O` (some centres not stated), the Potency result in experiment [1], in experiment [5] and in [6] was “inactive” each time. Also, the Potency is 3.35 µM (active) in experiment [2], 5.31 µM (active) in experiment [3] and 5.31 µM (active) in experiment [4].

As for `CC1(C)S[C@@H]2[C@H](NC(=O)C(C(=O)Oc3ccc4c(c3)CCC4)c3ccccc3)C(=O)N2[C@H]1C(=O)O` (some centres not stated), the Potency result in [1], in experiment [2], in experiment [3], in experiment [4], in experiment [5] and in experiment [10] was “inactive” throughout. In addition, the Potency result in [8], in experiment [6], in experiment [7] and in [9] was “inactive” in each case.

As for `CN1CCC(CN2c3ccccc3Sc3ccccc32)C1` (configuration not stated), the Potency result in [1], in experiment [5], in experiment [8], in experiment [6] and in experiment [7] was “inactive” each time. The Potency is 5.96 µM (active) in experiment [2], 4.22 µM (active) in experiment [3] and 5.96 µM (active) in experiment [4].

Regarding `O=C(O)CCC/C=C\C[C@@H]1[C@@H](/C=C/[C@@H](O)COc2cccc(C(F)(F)F)c2)[C@H](O)C[C@@H]1O`, the Potency entry in experiment [1], in experiment [2], in experiment [3], in experiment [4], in experiment [5] and in [10] was “inactive” in each case. The Potency result in [6], in [7] and in experiment [9] was “inactive” in each case.

For the molecule `CC(C)CCCC(C)NC(C)C` (configuration not stated), the Potency entry in experiment [1], in experiment [2], in experiment [3], in experiment [4], in experiment [5] and in experiment [10] was “inactive” throughout. Moreover, the Potency entry in experiment [8], in experiment [6], in [7] and in experiment [9] was “inactive” in each case.

Consider `Nc1ccn(C[C@@H](CO)OCP(=O)(O)O)c(=O)n1`, for which the Potency result in experiment [1], in experiment [2], in experiment [3], in experiment [4], in experiment [5] and in [10] was “inactive” throughout. For the same molecule, the Potency entry in experiment [8], in [6], in [7] and in experiment [9] was “inactive” in each case.

With `CC1=C[C@H](O)CC(C)(C)[C@H]1/C=C/C(C)=C/C=C/C(C)=C/C=C/C=C(C)/C=C/C=C(C)/C=C/C1=C(C)C[C@@H](O)CC1(C)C`, the Potency entry in experiment [1], in experiment [5], in experiment [8], in [6] and in experiment [7] was “inactive” throughout. Further, the Potency is 11.9 µM (active) in experiment [2], 18.8 µM (active) in experiment [3] and 21.1 µM (active) in [4].

Turning to `CC(C)(C)c1ccc(CN2CCN(C(c3ccccc3)c3ccc(Cl)cc3)CC2)cc1` (configuration not stated), the Potency entry in experiment [1], in experiment [5], in experiment [8], in [6] and in [9] was “inactive” each time. The Potency in experiment [2] was 5.31 µM (active); in experiment [3], 4.22 µM (active); in experiment [4], 8.41 µM (active).

Turning to `CN[C@@H]1[C@H](O[C@H]2[C@H](O[C@H]3[C@H](O)[C@@H](O)[C@H](N=C(N)N)[C@@H](O)[C@@H]3N=C(N)N)O[C@@H](C)[C@]2(O)CO)O[C@@H](CO)[C@H](O)[C@H]1O`, the Potency result in experiment [1], in experiment [2], in experiment [3], in experiment [4], in experiment [5] and in experiment [10] was “inactive” throughout. The Potency entry in [6], in experiment [7] and in experiment [9] was “inactive” each time.
